Here are results for 20 compounds from PubChem BioAssay.

Assay [1] in a line: antimalarial activity against Dd2 strain (AID 2302;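 active means growth inhibition above 50% at the single 2 µM test dose, taken to imply half-maximal potency below 2 µM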;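 further: 0% = DMSO untreated growth and 100% = chloroquine plus artemisinin killed control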). Conditions: P. falciparum Dd2 in RBCs, LDH growth readout, 72 h; at 2 µM; active compounds read high.
A short description of assay [2]: HepG2 cytotoxicity, primary screen, cytotoxicity control for P. falciparum antimalarial project, cell-based, ATP luminescence (AID 2303;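 active means inhibition above 50%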;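 further: 0% = DMSO wells and 100% = digitonin-killed cells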). As to conditions: HepG2 viability, 24-48 h, at 10 µM, active compounds read high.
In assay [3] the target is L-lactate dehydrogenase (Plasmodium falciparum (isolate CDC / Honduras)) (UniProt Q27743). Nature of the assay: PfLDH activity inhibition – cell lysate, 3D7 strain, counter-screen for P. falciparum growth inhibition project (AID 2304).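 Further: 0% = vehicle and 100% = reference inhibitor.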 Conditions: P. falciparum 3D7 crude extract, LDH APAD/NBT absorbance; at 2 µM; active compounds read high.
Assay [4] can be described thus: inhibition of 3D7 malaria parasite growth – strain 3D7 (AID 2306).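 Further: 0% = DMSO wells and 100% = chloroquine plus artemisinin control wells.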 Conditions: P. falciparum 3D7 erythrocytic growth, LDH absorbance, 72 h; at 2 µM; active compounds read high.
The target of assay [5] is Calcium-dependent protein kinase 1 (Plasmodium falciparum (isolate 3D7)) (UniProt P62344). Nature of the assay: PfCDPK1 kinase inhibitors, biochemical, TCAMS library (AID 1159585; cut-off not given, nearly all actives have IC50 up to about 0.98 µM;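 further: inhibitors leave more ATP so luminescence rises with inhibition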). As to conditions: recombinant PfCDPK1, Kinase-Glo ATP depletion luminescence.
Assay [6] addresses Plasmodium falciparum protein kinase 6 (PK6, PF3D7_1337100) (UniProt Q8IDW1). Briefly: PfPK6 kinase inhibitors, biochemical, TCAMS library (AID 1159586). Conditions: recombinant PfPK6, Kinase-Glo ATP depletion luminescence.
Assay [7] addresses Protein kinase 7 (PK7), Plasmodium falciparum 3D7 (PF3D7_0213400) (UniProt Q7YTF7). Nature of the assay: inhibition of Plasmodium PK7 catalytic activity – biochemical, TCAMS antimalarial set, Kinase-Glo luminescence (AID 1159587). As to conditions: recombinant PfPK7, Kinase-Glo ATP depletion luminescence.
Assay [8] has as its target Calcium-dependent protein kinase 4 (Plasmodium falciparum (isolate 3D7)) (UniProt Q8IBS5). Nature of the assay: PfCDPK4 kinase inhibitors, biochemical, TCAMS library (AID 1159588; cut-off not given, nearly all actives have IC50 up to about 0.91 µM). As to conditions: recombinant PfCDPK4, Kinase-Glo ATP depletion luminescence.

Values without a mark were called inactive. For some of these results: Entries with a potency or affinity are not part of this list. Active and inactive are the calls of the source. Unless noted, how the calls were made is not given here.

Sequence of Calcium-dependent protein kinase 4 (Plasmodium falciparum (isolate 3D7)) (Q8IBS5 whole entry, looked up): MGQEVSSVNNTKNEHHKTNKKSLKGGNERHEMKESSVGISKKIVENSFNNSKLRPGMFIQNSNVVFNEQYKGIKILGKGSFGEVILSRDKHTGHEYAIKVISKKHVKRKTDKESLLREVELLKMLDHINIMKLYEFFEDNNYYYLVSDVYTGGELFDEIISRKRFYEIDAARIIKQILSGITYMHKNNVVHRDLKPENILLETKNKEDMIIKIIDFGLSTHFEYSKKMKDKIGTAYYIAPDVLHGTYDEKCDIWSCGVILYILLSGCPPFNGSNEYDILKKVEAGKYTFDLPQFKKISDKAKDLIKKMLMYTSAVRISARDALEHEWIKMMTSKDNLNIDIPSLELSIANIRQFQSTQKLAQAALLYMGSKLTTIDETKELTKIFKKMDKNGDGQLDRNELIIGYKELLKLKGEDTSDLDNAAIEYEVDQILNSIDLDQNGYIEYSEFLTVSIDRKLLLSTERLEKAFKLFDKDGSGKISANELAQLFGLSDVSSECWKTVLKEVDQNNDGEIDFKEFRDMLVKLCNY
Sequence of Calcium-dependent protein kinase 1 (Plasmodium falciparum (isolate 3D7)) (P62344 whole entry, looked up): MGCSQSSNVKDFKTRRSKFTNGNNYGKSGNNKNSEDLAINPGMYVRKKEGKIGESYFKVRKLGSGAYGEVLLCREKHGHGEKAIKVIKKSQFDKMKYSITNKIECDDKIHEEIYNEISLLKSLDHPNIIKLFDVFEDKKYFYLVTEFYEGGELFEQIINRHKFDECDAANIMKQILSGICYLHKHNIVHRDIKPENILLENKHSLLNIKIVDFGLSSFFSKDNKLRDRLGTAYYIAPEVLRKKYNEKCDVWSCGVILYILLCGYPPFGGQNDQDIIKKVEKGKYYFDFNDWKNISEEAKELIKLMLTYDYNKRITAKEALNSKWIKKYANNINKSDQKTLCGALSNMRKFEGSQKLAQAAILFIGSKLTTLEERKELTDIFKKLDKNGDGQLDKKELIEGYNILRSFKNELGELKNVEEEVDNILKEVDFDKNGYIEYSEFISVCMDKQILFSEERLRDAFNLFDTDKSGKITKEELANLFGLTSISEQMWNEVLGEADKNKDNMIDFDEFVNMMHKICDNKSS
Sequence of Plasmodium falciparum protein kinase 6 (PK6, PF3D7_1337100) (Q8IDW1 1-305): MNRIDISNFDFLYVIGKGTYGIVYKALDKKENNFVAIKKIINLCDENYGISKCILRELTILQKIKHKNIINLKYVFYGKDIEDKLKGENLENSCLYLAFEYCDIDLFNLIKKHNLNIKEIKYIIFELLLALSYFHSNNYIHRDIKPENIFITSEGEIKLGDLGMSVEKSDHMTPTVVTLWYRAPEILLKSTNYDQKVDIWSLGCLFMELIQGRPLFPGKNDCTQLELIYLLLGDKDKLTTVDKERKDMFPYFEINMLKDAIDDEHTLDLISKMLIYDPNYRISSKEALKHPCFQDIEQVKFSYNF
Sequence of Protein kinase 7 (PK7), Plasmodium falciparum 3D7 (PF3D7_0213400) (Q7YTF7 1-343): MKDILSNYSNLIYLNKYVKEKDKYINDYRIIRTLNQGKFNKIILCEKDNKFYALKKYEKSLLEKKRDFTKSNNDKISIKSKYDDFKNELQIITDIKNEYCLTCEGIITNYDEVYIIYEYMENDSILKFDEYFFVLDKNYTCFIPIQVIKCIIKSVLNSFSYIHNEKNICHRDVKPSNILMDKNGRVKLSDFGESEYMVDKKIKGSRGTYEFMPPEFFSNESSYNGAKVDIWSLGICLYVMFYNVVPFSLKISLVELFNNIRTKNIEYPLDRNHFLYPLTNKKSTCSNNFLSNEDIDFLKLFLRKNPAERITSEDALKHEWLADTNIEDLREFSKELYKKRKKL
Sequence of L-lactate dehydrogenase (Plasmodium falciparum (isolate CDC / Honduras)) (Q27743 whole entry, looked up): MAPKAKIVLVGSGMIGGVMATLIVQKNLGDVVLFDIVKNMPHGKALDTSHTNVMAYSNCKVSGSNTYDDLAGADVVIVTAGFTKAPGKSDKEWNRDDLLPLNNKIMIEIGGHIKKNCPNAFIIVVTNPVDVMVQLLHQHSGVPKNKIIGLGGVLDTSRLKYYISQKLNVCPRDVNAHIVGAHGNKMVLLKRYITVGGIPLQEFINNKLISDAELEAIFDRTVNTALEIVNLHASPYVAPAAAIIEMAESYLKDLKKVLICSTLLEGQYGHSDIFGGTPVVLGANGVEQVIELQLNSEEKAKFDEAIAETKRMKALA

For the compound `Brc1ccc(Nc2nc3ccccc3nc2Nc2ccc(Br)cc2)cc1`, the growth inhibition in assay [1] is 100% (active); in assay [4], 101% (active). Besides, the values for the inhibition in assay [2] and in assay [3] were 18% and -2%, respectively. Also, the result in assay [5], in assay [6], in assay [7] and in assay [8] was inactive.

Consider `c1ccc(Oc2ccc(Nc3ccnc4ccc(-c5ccco5)cc34)cc2)cc1`, for which the growth inhibition in assay [1] is 32%; in assay [4], 87% (active). Also, the inhibition in assay [2] is -4%; in assay [3] it was -1%. The result in assay [5], in assay [6], in assay [7] and in assay [8] was inactive.

Regarding `Cc1cccc2[nH]c(-c3cccc(-c4cccc(CNCC5CCCO5)c4)c3)nc12` (stereo not given), the growth inhibition in assay [1] was 99% (active); in assay [4], 101% (active). Moreover, the inhibition is 26% in assay [2] and -3% in assay [3]. Besides, the outcome in assay [5], in assay [6], in assay [7] and in assay [8] was inactive.

Turning to `CCCNCc1ccc(-c2ccc(CN(CCOC)C(=O)CCCOCc3ccccc3)cc2)nc1`, the growth inhibition in assay [1] was 13%; in assay [4], 93% (active). Moreover, the inhibition in assay [2] was -2%; in assay [3], 2%. Further, the result in assay [5], in assay [6], in assay [7] and in assay [8] was inactive.

For the compound `O=C(Nc1cccc(F)c1)NC1CCN(c2ccnc3cc(Cl)ccc23)C1` (stereo not given), the growth inhibition in assay [1] was 64% (active); in assay [4] it was 101% (active). Further, the inhibition in assay [2] was 13%; in assay [3], -1%. For the same compound, the outcome in assay [5], in assay [6], in assay [7] and in assay [8] was inactive.

As for `N=c1n(CCN2CCCCC2)c2ccccc2n1CC(=O)c1cccc([N+](=O)[O-])c1`, the growth inhibition in assay [1] was 0%; in assay [4], 94% (active). The inhibition in assay [2] was 10%; in assay [3], -1%. The outcome in assay [5], in assay [6], in assay [7] and in assay [8] was inactive.

For the compound `O=C(Nc1cccc(CN2CCCN(Cc3cccc(O)c3)CC2)c1)c1ccc(Cl)c(Cl)c1`, the growth inhibition in assay [1] was 79% (active); in assay [4], 102% (active). Also, the inhibition was 25% in assay [2] and 2% in assay [3]. Further, the outcome in assay [5], in assay [6], in assay [7] and in assay [8] was inactive.

On to `O=C(Nc1cccc(-c2cccc(-c3nc4ccc(F)cc4[nH]3)c2)c1)Nc1ccc(F)c(F)c1F`, for which the growth inhibition in assay [1] and in assay [4] was 100% (active) each time. Further, the inhibition in assay [2] was 83% (active); in assay [3] it was 4%. Also, the result in assay [5], in assay [6], in assay [7] and in assay [8] was inactive.

Regarding `Clc1cccc(C=NNc2nc(Nc3ccccc3)nc(Nc3ccccc3)n2)c1`, the growth inhibition in assay [1] is 15%; in assay [4], 92% (active). For the same compound, the figures for the inhibition in assay [2] and in assay [3] were -5% and -4%, respectively. Also, the result in assay [5], in assay [6], in assay [7] and in assay [8] was inactive.

For the compound `OCC1CCN(Cc2cccc(-c3cccc(-c4nc5ccc(C(F)(F)F)cc5[nH]4)c3)c2)CC1`, the growth inhibition in assay [1] was 101% (active); in assay [4], 102% (active). Moreover, the values for the inhibition in assay [2] and in assay [3] were 24% and -3%, respectively. Also, the result in assay [5], in assay [6], in assay [7] and in assay [8] was inactive.

With `COc1ccc(-c2ccc3c(-c4cccc(S(C)(=O)=O)c4)cnc(N)c3c2)cc1`, the growth inhibition in assay [1] is 12%; in assay [4], 89% (active). Moreover, the inhibition is 41% in assay [2] and 2% in assay [3]. The outcome in assay [5], in assay [6], in assay [7] and in assay [8] was inactive.

Take `CCCCn1c(N)c(N(Cc2ccco2)C(=O)C=Cc2cc(OC)c3c(c2)OCCO3)c(=O)[nH]c1=O`: the growth inhibition in assay [1] is 94% (active); in assay [4], 85% (active). Besides, the inhibition in assay [2] was 4%; in assay [3] it was 2%. Besides, the outcome in assay [5], in assay [6], in assay [7] and in assay [8] was inactive.

With `Cc1cccc2[nH]c(-c3ccc(-c4cccc(CN5CCC(C(N)=O)CC5)c4)s3)nc12`, the figures for the growth inhibition in assay [1] and in assay [4] were 16% and 86% (active), respectively. Further, the inhibition is 1% in assay [2] and 4% in assay [3]. Besides, the outcome in assay [5], in assay [6], in assay [7] and in assay [8] was inactive.

For the compound `Cc1cc2c(/C=C/C(=O)NC3CCC(CCN4CCc5ccc(C#N)cc5CC4)CC3)cccc2[nH]1` (stereo not given), the results for the growth inhibition in assay [1] and in assay [4] were 39% and 95% (active), respectively. Besides, the inhibition in assay [2] was 16%; in assay [3], 1%. For the same compound, the outcome in assay [5], in assay [6], in assay [7] and in assay [8] was inactive.

As to `CC(Cc1ccc(NS(=O)(=O)c2ccc(CC(C)NCCc3cccc(Cl)c3)cc2)cc1)NCCc1cccc(Cl)c1` (stereo not given), the results for the growth inhibition in assay [1] and in assay [4] were 38% and 100% (active), respectively. Further, the inhibition in assay [2] is 12%; in assay [3], 4%. Further, the outcome in assay [5], in assay [6], in assay [7] and in assay [8] was inactive.

As to `COC(=O)c1ccc2nc(-c3ccc(C(=O)NCc4ccc(Cl)c(Cl)c4)cc3)[nH]c2c1`, the growth inhibition in assay [1] was 3%; in assay [4], 95% (active). Besides, the inhibition is 1% in assay [2] and -2% in assay [3]. The outcome in assay [5], in assay [6], in assay [7] and in assay [8] was inactive.

In the case of `CCOC(=O)C1=C(C)N=c2sc(=Cc3ccccc3O)c(=O)n2C1c1ccc(OC)c2ccccc12` (stereo not given), the growth inhibition was 38% in assay [1] and 97% (active) in assay [4]. Moreover, the inhibition in assay [2] is -6%; in assay [3] it was 1%. Also, the result in assay [5], in assay [6], in assay [7] and in assay [8] was inactive.

As to `CCc1ccc(CN2CCC(C(=O)Nc3ccc(-c4nc5ccccc5[nH]4)cc3)CC2)o1`, the growth inhibition in assay [1] was 94% (active); in assay [4], 99% (active). For the same compound, the inhibition in assay [2] is 29%; in assay [3], -4%. Also, the outcome in assay [5], in assay [6], in assay [7] and in assay [8] was inactive.

In the case of `Cc1ccc(NC(=O)c2cc(S(=O)(=O)NC(C)(C)C)ccc2C)nc1`, the growth inhibition in assay [1] was 80% (active); in assay [4] it was 86% (active). Moreover, the results for the inhibition in assay [2] and in assay [3] were -1% and -2%, respectively. The outcome in assay [5], in assay [6], in assay [7] and in assay [8] was inactive.

Take `CCNc1cc(-c2cccc(OC)c2)nc(Nc2ccc(F)cc2)n1`: the growth inhibition in assay [1] was 23%; in assay [4], 87% (active). For the same compound, the inhibition in assay [2] is 11%; in assay [3], 3%. Besides, the result in assay [5], in assay [6], in assay [7] and in assay [8] was inactive.
